Data reported in the supplement of paper PMC12350171.
A number with no mark means an inactive call.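 The calls were made as follows: active = AUC significantly below DMSO controls by Student t-fit with adjusted P under 0.01; inactive = not significantly reduced.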

test system: Haemophilus parainfluenzae; assay: growth AUC normalised to DMSO control (fraction of control); higher = less growth inhibition, active = hit call of the paper; conditions: 20 µM
In short: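 Hemin and NAD were added to the medium for Haemophilus parainfluenzae. All pathogens, after two anaerobic passages, were inoculated at a starting OD578 of 0.01 into pre-reduced mGAM plates with 20 μM compound and 1% DMSO under breathable seals, and OD578 was read hourly for 24 h in three biological replicates. AUC of each growth curve was obtained with the trapezoidal rule up to the exponential-to-stationary transition and normalised to DMSO controls from the same plate.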

| SMILES | growth AUC normalised to DMSO control |
| --- | --- |
| C=C1/C(=C\C=C2/CCC[C@]3(C)[C@@H]([C@H](C)/C=C/[C@@H](O)C4CC4)CC[C@@H]23)C[C@@H](O)C[C@@H]1O [Calcipotriene] | 0.836 |
| CC[C@H](C)C(=O)O[C@H]1CCC=C2C=C[C@H](C)[C@H](CC[C@@H]3C[C@@H](O)CC(=O)O3)[C@H]21 [Mevastatin] | 0.978 |
| COc1cnc(NS(=O)(=O)c2ccc(N)cc2)nc1 [Sulfameter] | 0.98 |
| N[C@@H](Cc1cc(I)c(Oc2ccc(O)c(I)c2)c(I)c1)C(=O)O [Liothyronine] | 0.943 |
| Cn1c(=O)c2c(ncn2C)n(C)c1=O [Caffeine] | 1.04 |
| O=C(CCCCC(=O)Nc1c(I)cc(I)c(C(=O)O)c1I)Nc1c(I)cc(I)c(C(=O)O)c1I [Iodipamide] | 1.01 |
| O=C1c2ccccc2S(=O)(=O)N1CCCCN1CCN(c2ncccn2)CC1 [Ipsapirone] | 0.979 |
